Where “and” joins values, the source holds several entries; their conditions need not be identical. Equal entries are not always repeated. Results filed as inconclusive are left out. Some structures have more than one record in an assay (separate samples or runs), and their calls can disagree. Calls of active or inactive are those of the source. Unless noted, calls come from the whole dose curve; as a rule, active = well fitted curve in the direction sought with a large enough effect; inconclusive = small, poorly fitted or top-dose-only effect, or another doubt; inactive = no such curve, though single readings can be large; an effect the other way counts as inactive or inconclusive.
Experiments:
PA-1 = assay: Primary qHTS to identify gynecologic anti-cancer compounds using libraries of approved drugs and bioactive compounds (AID 1345084); settings: Gynecologic cancer cell panel viability, ATPlite luminescence, 48 h; series mostly up to 57.5 µM; note: % is set by controls: 0 for no effect and ±100 for the full control effect; nearly all actives have a fitted effect of over 55% in size
Method in brief: (§1)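 Cell viability after 48 h drug treatment, ATPlite luminescence readout; five doses.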

SKOV3 = assay: as above; settings: Gynecologic cancer cell panel viability, ATPlite luminescence, 48 h; series mostly up to 57.5 µM
Method in brief: as §1

Tov-21-G = assay: as above; settings: Gynecologic cancer cell panel viability, ATPlite luminescence, 48 h; series mostly up to 57.5 µM
Method in brief: as §1

Tov112D = assay: as above; settings: Gynecologic cancer cell panel viability, ATPlite luminescence, 48 h; series mostly up to 57.5 µM
Method in brief: as §1

[1] = Drug repurposing screens with cells derived from glioblastoma tumor samples (AID 1345199); settings: GBM patient neurospheres viability, ATP luminescence, 48 h; note: nearly all actives have a fitted effect of over 40% in size; note: potency is the fitted concentration of half-maximal effect; for activity, negative = cell killing: % is set by controls: 0 for no effect and ±100 for the full control effect
Method in brief: (§2)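 Primary testing used CD133+ neurospheres from four GBM patients, seven concentrations, 48 h exposure and ATP-based viability; confirmation added three slower-growing patient lines.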

astro = assay: as above; settings: viability, ATP luminescence, 48 h; series mostly up to 45.9 µM
Method in brief: as §2

[2] = qHTS assay for small molecule activators of the human pregnane X receptor (PXR) signaling pathway (AID 720659; call rule not given here; note: 0% is about no effect)
[3] = target: Nuclear receptor subfamily 1 group I member 2 (Rattus norvegicus) (UniProt Q9R1A7); assay: qHTS assay for small molecule activators of the rat pregnane X receptor (rPXR) signaling pathway (AID 651751; call rule not given here; note: 0% is about no effect); settings: rPXR reporter cells, luciferase (One-Glo), 24 h
[4] = at 45.9 µM (top of the series), tumour line B
[5] = at 45.9 µM (top of the series), tumour line D
[6] = at 108 µM (top of the series), tumour line B
[7] = at 108 µM (top of the series), tumour line D
[8] = at 46 µM (top of the series), tumour line A
[9] = at 46.1 µM (top of the series), tumour line C
[10] = at 21.2 µM (top of the series), tumour line B
[11] = at 21.2 µM (top of the series), tumour line D
[12] = at 21.3 µM (top of the series), tumour line A
[13] = at 91.6 µM (top of the series), tumour line B
[14] = at 91.6 µM (top of the series), tumour line D
[15] = at 91.6 µM (top of the series), tumour line A

Nuclear receptor subfamily 1 group I member 2 (Rattus norvegicus), sequence (Q9R1A7 whole entry, looked up): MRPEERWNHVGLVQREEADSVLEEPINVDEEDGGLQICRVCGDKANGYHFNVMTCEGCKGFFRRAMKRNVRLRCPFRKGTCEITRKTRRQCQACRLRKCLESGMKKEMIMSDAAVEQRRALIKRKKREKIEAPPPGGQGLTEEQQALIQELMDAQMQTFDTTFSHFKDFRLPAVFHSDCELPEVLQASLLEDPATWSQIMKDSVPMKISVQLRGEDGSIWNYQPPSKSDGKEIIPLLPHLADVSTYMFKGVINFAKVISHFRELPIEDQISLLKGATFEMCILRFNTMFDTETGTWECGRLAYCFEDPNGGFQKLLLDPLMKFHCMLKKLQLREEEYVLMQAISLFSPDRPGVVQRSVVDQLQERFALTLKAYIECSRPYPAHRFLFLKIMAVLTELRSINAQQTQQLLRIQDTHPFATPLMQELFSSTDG

C[C@H](N)C(=O)c1ccccc1
inactive: Potency (PA-1) | outcome (SKOV3) | Potency (Tov-21-G) | Potency (Tov112D) | activity, negative = cell killing [1, 4] -11.6% | activity, negative = cell killing [1, 5] -9.76% | activity, negative = cell killing [1, 6] -16.2% | activity, negative = cell killing [1, 7] -20.3%

CCC1(CC)C(=O)C=CNC1=O
inactive: Potency (PA-1) | outcome (SKOV3) | Potency (Tov-21-G) | Potency (Tov112D) | activity, negative = cell killing [1, 4] -5.96% | activity, negative = cell killing [1, 5] -8.64% | activity, negative = cell killing [1, 8] -23.7%

c1ccc2c(c1)sc1ccccc12
inactive: Potency (PA-1) | outcome (SKOV3) | Potency (Tov-21-G) | Potency (Tov112D) | activity, negative = cell killing [1, 4] -12.7% | activity, negative = cell killing [1, 5] -8% | activity, negative = cell killing [1, 8] -9.49%

O=C1OC(c2ccc(O)c(S(=O)(=O)O)c2)(c2ccc(O)c(S(=O)(=O)O)c2)c2c(Br)c(Br)c(Br)c(Br)c21
inactive: Potency (PA-1) | outcome (SKOV3) | Potency (Tov-21-G) | Potency (Tov112D) | activity, negative = cell killing [1, 4] -1.68% | activity, negative = cell killing [1, 5] 0.706% | activity, negative = cell killing [1, 8] -10.6% | Potency (astro)

C[C@H]1[C@@H]2Cc3ccc(O)cc3[C@@]1(C)CCN2C
active: Potency ([1]; tumour line A) 112 µM
inactive: Potency (PA-1) | outcome (SKOV3) | Potency (Tov-21-G) | Potency (Tov112D) | activity, negative = cell killing ([1]; at 231 µM (top of the series), tumour line B) -0.237% | activity, negative = cell killing ([1]; at 231 µM (top of the series), tumour line D) -19.7% | Potency (astro)

CCC1(c2ccccc2)C(=O)N(COC)C(=O)N(COC)C1=O
inactive: Potency (PA-1) | outcome (SKOV3) | Potency (Tov-21-G) | Potency (Tov112D) | activity, negative = cell killing [1, 4] -7.62% | activity, negative = cell killing [1, 5] 2.45% | activity, negative = cell killing [1, 8] -19.3% | Potency (astro)

NC(=O)CS(=O)C(c1ccccc1)c1ccccc1 (stereo not given)
inactive: Potency (PA-1) | outcome (SKOV3) | Potency (Tov-21-G) | Potency (Tov112D) | activity, negative = cell killing [1, 4] -12.2% | activity, negative = cell killing [1, 5] -18.4% | activity, negative = cell killing [1, 8] -9.02% | Potency (astro)

c1ccc(CN2CCNCC2)cc1
inactive: Potency (PA-1) | outcome (SKOV3) | Potency (Tov-21-G) | Potency (Tov112D) | activity, negative = cell killing ([1]; at 194 µM (top of the series), tumour line B) 7.52% | activity, negative = cell killing ([1]; at 194 µM (top of the series), tumour line D) -7.34% | Potency (astro)
active: Potency ([1]; tumour line A) 126 µM

O=C1c2ccccc2C(=O)C1C(=O)C(c1ccccc1)c1ccccc1
inactive: Potency (PA-1) | outcome (SKOV3) | Potency (Tov-21-G) | Potency (Tov112D) | activity, negative = cell killing [1, 4] -21.4% | activity, negative = cell killing [1, 5] -28.8% | activity, negative = cell killing [1, 8] -53.7% | activity, negative = cell killing [1, 9] -30.6% | outcome [2]

COc1cccc(C(=O)CCN[C@@H](C)[C@H](O)c2ccccc2)c1
active: Potency ([1]; tumour line A) 28.2 µM | Potency ([1]; tumour line B) 22.4 µM | Potency ([1]; tumour line D) 22.4 µM
inactive: Potency (PA-1) | outcome (SKOV3) | Potency (Tov-21-G) | Potency (Tov112D)

COP(=S)(OC)Oc1cc(Cl)c(Cl)cc1Cl
inactive: Potency (PA-1) | outcome (SKOV3) | Potency (Tov-21-G) | Potency (Tov112D) | activity, negative = cell killing [1, 4] 10.9% and 7.75% | activity, negative = cell killing [1, 5] -10.8% and 1.81% | activity, negative = cell killing [1, 8] -24.7% and -15.3% | Potency (astro) | max response [3] 1.25% | outcome [2]

C#C[C@]1(O)CC[C@H]2[C@@H]3CCC4=CC(=O)CC[C@]4(C)[C@H]3CC[C@@]21C
inactive: Potency (PA-1) | outcome (SKOV3) | Potency (Tov-21-G) | Potency (Tov112D) | activity, negative = cell killing [1, 4] -23.4% and -19.6% | activity, negative = cell killing [1, 5] -13.1% and -15.3% | activity, negative = cell killing [1, 8] -19.9%

CC(=O)NC1CCSC1=O (stereo not given)
inactive: Potency (PA-1) | outcome (SKOV3) | Potency (Tov-21-G) | Potency (Tov112D) | activity, negative = cell killing [1, 10] -5.98% | activity, negative = cell killing [1, 11] 7.84% | activity, negative = cell killing [1, 12] -12.3% | activity, negative = cell killing [1, 4] -16.4% | activity, negative = cell killing [1, 5] -12.7%

CCOC(=O)CC(SP(=S)(OC)OC)C(=O)OCC (stereo not given)
inactive: Potency (PA-1) | outcome (SKOV3) | Potency (Tov-21-G) | Potency (Tov112D) | activity, negative = cell killing [1, 4] -14.8% | activity, negative = cell killing [1, 8] -27.3% | activity, negative = cell killing [1, 13] -2.57% | activity, negative = cell killing [1, 14] -14% | Potency (astro) | max response [3] -0.753% and 0.726% and 3.47% | outcome [2]

CN1CC[C@]23c4c5ccc(O)c4O[C@H]2[C@@H](O)CC[C@H]3[C@H]1C5
inactive: Potency (PA-1) | outcome (SKOV3) | Potency (Tov-21-G) | Potency (Tov112D) | activity, negative = cell killing [1, 15] -29.5% | activity, negative = cell killing [1, 13] -3.58% | activity, negative = cell killing [1, 14] -23.6%

O=c1[nH]oc2c1CCNC2
inactive: Potency (PA-1) | outcome (SKOV3) | Potency (Tov-21-G) | Potency (Tov112D) | activity, negative = cell killing [1, 4] -19.5% | activity, negative = cell killing [1, 5] -5.63% | activity, negative = cell killing [1, 8] -27.4% | Potency (astro)

O=c1oc2ccccc2c(O)c1Cc1c(O)c2ccccc2oc1=O
inactive: Potency (PA-1) | outcome (SKOV3) | Potency (Tov-21-G) | Potency (Tov112D) | activity, negative = cell killing [1, 10] -21.7% | activity, negative = cell killing [1, 11] -20.9% | activity, negative = cell killing [1, 12] -20.4%

CCCCC/C=C\C/C=C\C/C=C\C/C=C\CCCC(=O)NCC(=O)O
inactive: activity, negative = cell killing ([1]; at 4.17 µM (top of the series), tumour line A) -24.5% | activity, negative = cell killing ([1]; at 4.17 µM (top of the series), tumour line B) -4.38% | activity, negative = cell killing ([1]; at 4.17 µM (top of the series), tumour line D) -5.18%

COc1c2c(cc3c1OCO3)CCN(C)C2
inactive: activity, negative = cell killing [1, 10] -1.01% | activity, negative = cell killing [1, 11] -13.1%

NNc1ccccc1
inactive: activity, negative = cell killing [1, 9] 11.9%

COc1ccc2c3c1O[C@H]1[C@H](O)CC[C@H]4[C@@H](C2)N(C)CC[C@@]341
inactive: activity, negative = cell killing [1, 14] -10.3%

CCN[C@@H](C)Cc1ccccc1
inactive: activity, negative = cell killing [1, 6] -6.22% | activity, negative = cell killing [1, 7] -20.9%

CN1CCC(O)(c2ccc(F)cc2)C(C(=O)c2ccc(F)cc2)C1 (stereo not given)
active: Potency ([1]; tumour line B) 28.2 µM

O=C(CCCN1CCC2(CC1)C(=O)NCN2c1ccccc1)c1ccc(F)cc1
active: Potency ([1]; tumour line D) 12.6 µM

CN=C1CN(O)C(c2ccccc2)=c2cc(Cl)ccc2=N1
active: Potency ([1]; tumour line A) 11.2 µM
inactive: activity, negative = cell killing [1, 4] -15.1% and 1.01% | activity, negative = cell killing [1, 5] -14.7% and -15.6% | Potency (astro)

CN[C@@H](C)Cc1ccccc1
inactive: activity, negative = cell killing [1, 15] -24.4% | activity, negative = cell killing [1, 13] -1.76% | activity, negative = cell killing [1, 14] 4.77%

— PubChem BioAssay (NCATS)
